# Source: PubChem BioAssay (NCATS)
# Values joined by “and” are separate entries in the source; they are usually repeats but may differ in a detail not shown here. Equal values may be shown once. Active and inactive are the calls of the source. Unless noted, calls follow the shape of the full dose curve.
# Key:
# [1] = target: Tumor necrosis factor (Homo sapiens) (UniProt P01375); test: qHTS assay to identify small molecules that stimulate Tumor Necrosis Factor-alpha (TNF-alpha) secretion (AID 651757; active = well fitted curve in the direction sought with a large enough effect in the signal ratio; inconclusive = small, poorly fitted or top-dose-only effect, or a change in a side signal; inactive = no such curve, though single readings can be large or run the other way; the % refers to the signal ratio; also: 0% is about no effect)
# Summary of the method: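 Human monocytic THP-1 cells are plated, treated with compound and held at 37 C for 17 hrs. Labeled anti-TNF-alpha antibody mixture is then added; after 3 hr at room temperature, TR-FRET signal reports secreted TNF-alpha.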
# [2] = qHTS assay for small molecule activators of the human pregnane X receptor (PXR) signaling pathway (AID 720659; call rule not given here; also: 0% is about no effect)
# [3] = target: Estrogen receptor (Homo sapiens) (UniProt P03372); test: qHTS assay for small molecule antagonists of estrogen receptor alpha signaling (AID 588513; active = well fitted curve in the direction sought with a large enough effect in the signal ratio, with a control signal flat, not every such curve was filed as active; inconclusive = small, poorly fitted or top-dose-only effect, or effect the other way, or a change in a side signal; inactive = no such curve, though single readings can be large or run the other way; the % refers to the signal ratio; also: potency is read from the fitted curve at half-maximal effect)
# Summary of the method: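 ER-alpha-UAS-bla GripTite HEK 293 cells in medium with 2% charcoal/dextran-treated FBS were preincubated 4 h at 37 C, dosed with compound (1:2 titration), stimulated with 0.5nM 17-beta-estradiol for 18 h, then read by CCF4 beta-lactamase fluorescence.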
# [4] = qHTS assay for small molecule agonists of retinoid X receptor alpha signaling (AID 588544); conditions: HEK293T RXRa-UAS-bla, beta-lactamase reporter, 18 h; 530 nm emission;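 as to activation: 0% = DMSO basal wells and 100% = reference agonist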
# [5] = target: Retinoic acid receptor RXR-alpha (Homo sapiens) (UniProt P19793); test: as above
# [6] = target: Glucocorticoid receptor (Homo sapiens) (UniProt P04150); test: qHTS assay for small molecule agonists of glucocorticoid receptor signaling (AID 588532; active = well fitted curve in the direction sought with a large enough effect in the signal ratio, with a control signal flat; inconclusive = small, poorly fitted or top-dose-only effect, or a change in a side signal; inactive = no such curve, though single readings can be large or run the other way; the % refers to the signal ratio;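 also: 100% = dexamethasone at 0.1 µM and 0% = DMSO only wells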); conditions: HeLa MMTV-bla, beta-lactamase ratio, agonist, 18 h; stronger effect = higher value; percent of dexamethasone control, DMSO zero
# Summary of the method: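 MMTV-bla HeLa beta-lactamase reporter cells in 1% charcoal/dextran FBS medium, compounds up to 92 uM for 18 h at 37 C, CCF4 readout; normalized to 0.1 uM dexamethasone (100%), EC50 and efficacy from Hill fits.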
# [7] = target: Glucocorticoid receptor (Homo sapiens) (UniProt P04150); test: qHTS assay for small molecule antagonists of glucocorticoid receptor signaling (AID 588533; active = well fitted inhibition curve with a large enough effect in the signal ratio, with a control signal flat, not every such curve was filed as active; inconclusive = small, poorly fitted or top-dose-only effect, or effect the other way, or a change in a side signal; the % refers to the signal ratio; also: potency is read from the fitted curve at half-maximal effect)
# Summary of the method: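 Antagonist-mode qHTS: compound titrations added to GRE-bla HeLa cells, then dexamethasone 2 nM final; 18 h, 37 C. CCF4 FRET fluorescence normalized to dexamethasone and DMSO; IC50 from Hill fit.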
# [8] = target: Vitamin D3 receptor (Homo sapiens) (UniProt P11473); test: qHTS assay for small molecule antagonists of vitamin D receptor signaling (AID 588541); also: potency is read from the fitted curve at half-maximal effect
# Summary of the method: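 VDR-UAS-bla HEK293T cells in 2% charcoal-stripped FBS were stimulated with 1-alpha,25-dihydroxyvitamin D3 (3 nM final) plus compound for 16 h at 37 C. The beta-lactamase CCF4 readout was normalized to 50 nM agonist and DMSO, and Hill fits gave IC50.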
# [9] = target: Vitamin D3 receptor (Homo sapiens) (UniProt P11473); test: qHTS assay for small molecule agonists of vitamin D receptor signaling (AID 588543);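 also: 0% = DMSO basal and 100% = reference agonist control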
# Summary of the method: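 GeneBLAzer VDR-UAS-bla HEK293T cells in 2% charcoal-stripped FBS medium were dosed with compound titrations for 16 h at 37 °C; CCF4 β-lactamase readout (405 nm ex, 460/530 nm em). EC50 and efficacy from Hill fits, normalized to 50 nM calcitriol (100%) and DMSO (0%).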
# [10] = qHTS assay for small molecule antagonists of retinoid X receptor alpha signaling (AID 588546; active = well fitted inhibition curve with a large enough effect in the signal ratio, with a control signal flat, not every such curve was filed as active; inconclusive = small, poorly fitted or top-dose-only effect, or effect the other way, or a change in a side signal; inactive = no such curve, though single readings can be large or run the other way; the % refers to the signal ratio; also: potency is read from the fitted curve at half-maximal effect;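 as to max response: cells stimulated with 9-cis-retinoic acid as agonist; % is scaled to controls: 0 for no effect and ±100 for the full control effect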); conditions: HEK293T RXRa-UAS-bla, beta-lactamase ratio, antagonist mode; measured here: W530 green channel, cytotoxicity proxy
# Summary of the method: (§1)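 Beta-lactamase reporter inhibition, read as CCF4 fluorescence ratio (ex 405, em 460/530 nm) after 2 h at RT. HEK293T UAS-bla cells, 2500/well, were stimulated with 9-cis-RA at 500 or 100 nM final alongside test compound for 18 h at 37 C.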
# [11] = target: Retinoic acid receptor RXR-alpha (Homo sapiens) (UniProt P19793); test: as above; conditions: HEK293T RXRa-UAS-bla, beta-lactamase ratio, antagonist mode
# Summary of the method: as §1
# [12] = qHTS assay for small molecule activators of the p53 signaling pathway (AID 651743; active = well fitted activation curve with a large enough effect in the signal ratio, not every such curve was filed as active; inconclusive = small, poorly fitted or top-dose-only effect, or a change in a side signal; the % refers to the signal ratio; also: potency is read from the fitted curve at half-maximal effect; as to activation: series mostly up to about 92 µM; % of control where 0% means no effect); conditions: HCT-116 p53RE-bla, beta-lactamase FRET ratio, 16 h; activation: stronger effect = higher value
# Summary of the method: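 Following 16 hours of compound exposure at 37 C, HCT-116 cells bearing the p53RE-bla reporter were loaded with LiveBLAzer B/G FRET substrate for 2 hours at room temperature and fluorescence intensity was recorded.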
# [13] = qHTS assay for small molecule activators of the nuclear factor-kappa B (NF-kB) signaling pathway (AID 651749; active = well fitted activation curve with a large enough effect in the signal ratio; inconclusive = small, poorly fitted or top-dose-only effect, or a change in a side signal; the % refers to the signal ratio; also: series mostly up to about 77 µM; % of control where 0% means no effect); conditions: NF-kB-bla ME-180 cells, beta-lactamase FRET ratio, 16 h; stronger effect = higher value
# Summary of the method: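 In this qHTS format, compounds acting as activators increase NF-kB-driven beta-lactamase in ME-180 cells, measured as disrupted FRET after 16 hr exposure at 37C and 5% CO2.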
# [14] = target: Cytochrome P450 2D6 (Homo sapiens) (UniProt P10635); test: qHTS Assay for Inhibitors and Substrates of Cytochrome P450 2D6 (AID 891; active = well fitted inhibition curve with a large enough effect; inconclusive = small, poorly fitted or top-dose-only effect; inactive = no such curve, though single readings can be large or run the other way; also: nearly all actives have a fitted effect of over 60% in size)
# Summary of the method: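 Luminescent read-out of luciferin formed by 5 nM human CYP2D6 demethylating 30 uM Luciferin-ME EGE (Km level) over 60 min at room temperature after NADPH regeneration addition. Data normalized to full inhibition by 1.43 uM quinidine.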
# [15] = qHTS assay for small molecule agonists of the antioxidant response element (ARE) signaling pathway (AID 651741; active = well fitted activation curve with a large enough effect in the signal ratio; inconclusive = small, poorly fitted or top-dose-only effect, or effect the other way, or a change in a side signal; the % refers to the signal ratio; also: potency is read from the fitted curve at half-maximal effect; as to activation: % of control where 0% means no effect)
# Summary of the method: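 Stably integrated ARE-beta-lactamase reporter HepG2 cells; 16 h compound incubation, 37 C; LiveBLAzer FRET substrate 2 h at room temperature; fluorescence intensity.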
# [16] = target: Estrogen receptor (Homo sapiens) (UniProt P03372); test: qHTS assay for small molecule agonists of estrogen receptor alpha signaling (AID 588514);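 also: 0% = vehicle only and 100% = reference agonist; nearly all actives have a fitted effect of over 70% in size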
# Summary of the method: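 Efficacy is expressed against 20 nM 17-beta-estradiol (100%) and DMSO basal (0%); EC50 from Hill equation. Assay: beta-lactamase reporter in ER-alpha-UAS-bla HEK 293 cells, 18 h compound incubation, CCF4 detection.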
# [17] = target: Thyroid hormone receptor beta (Homo sapiens) (UniProt P10828); test: qHTS assay for small molecule antagonists of thyroid hormone receptor beta signaling (AID 588547; active = well fitted inhibition curve with a large enough effect in the signal ratio, with a control signal flat, not every such curve was filed as active; inconclusive = small, poorly fitted or top-dose-only effect, or effect the other way, or a change in a side signal; the % refers to the signal ratio;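 also: cells stimulated with 0.4 nM T3 agonist during compound exposure; series mostly up to about 77 µM; % is scaled to controls: 0 for no effect and ±100 for the full control effect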); conditions: TR-UAS-bla HEK293, beta-lactamase ratio, antagonist mode, 18 h
# Summary of the method: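 TR-UAS-bla GripTite HEK293 cells in 2% charcoal/dextran FBS medium; compounds 0.59 nM to 92 uM with T3 at 0.4nM final, 18 h at 37 C. Beta-lactamase read by CCF4 fluorescence (460/530 nm); Hill fits gave IC50 and efficacy.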
# [18] = qHTS assay for small molecule antagonists of peroxisome proliferator-activated receptor delta signaling (AID 588535; active = well fitted inhibition curve with a large enough effect in the signal ratio, with a control signal flat, not every such curve was filed as active; inconclusive = small, poorly fitted or top-dose-only effect, or effect the other way, or a change in a side signal; inactive = no such curve, though single readings can be large or run the other way; the % refers to the signal ratio;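 as to max response: cells co-treated with a PPAR-delta agonist as stimulator during compound exposure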); conditions: HEK293T PPARd-UAS-bla, beta-lactamase FRET ratio, 18 h; 460 nm channel
# Summary of the method: (§2)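 Fluorescence from CCF4-loaded GeneBLAzer PPAR-delta-UAS-bla HEK293T cells (2 hrs RT loading) quantified reporter inhibition after an 18 hr, 37 C compound exposure across a titration.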
# [19] = target: Peroxisome proliferator-activated receptor delta (Homo sapiens) (UniProt Q03181); test: as above
# Summary of the method: as §2
# Chain of Peroxisome proliferator-activated receptor delta (Homo sapiens) (Q03181 whole entry, looked up): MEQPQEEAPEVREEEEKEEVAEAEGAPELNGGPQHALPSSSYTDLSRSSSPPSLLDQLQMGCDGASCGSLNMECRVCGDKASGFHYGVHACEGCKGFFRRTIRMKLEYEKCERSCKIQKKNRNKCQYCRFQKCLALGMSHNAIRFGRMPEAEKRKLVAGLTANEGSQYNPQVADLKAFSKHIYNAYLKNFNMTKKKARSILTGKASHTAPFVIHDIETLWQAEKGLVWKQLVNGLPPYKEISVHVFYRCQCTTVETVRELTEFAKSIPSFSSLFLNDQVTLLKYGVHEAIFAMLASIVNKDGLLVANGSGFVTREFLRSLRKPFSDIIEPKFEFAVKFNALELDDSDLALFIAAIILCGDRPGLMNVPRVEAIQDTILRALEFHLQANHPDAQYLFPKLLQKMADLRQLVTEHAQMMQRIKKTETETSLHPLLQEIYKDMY
# Chain of Thyroid hormone receptor beta (Homo sapiens) (P10828 whole entry, looked up): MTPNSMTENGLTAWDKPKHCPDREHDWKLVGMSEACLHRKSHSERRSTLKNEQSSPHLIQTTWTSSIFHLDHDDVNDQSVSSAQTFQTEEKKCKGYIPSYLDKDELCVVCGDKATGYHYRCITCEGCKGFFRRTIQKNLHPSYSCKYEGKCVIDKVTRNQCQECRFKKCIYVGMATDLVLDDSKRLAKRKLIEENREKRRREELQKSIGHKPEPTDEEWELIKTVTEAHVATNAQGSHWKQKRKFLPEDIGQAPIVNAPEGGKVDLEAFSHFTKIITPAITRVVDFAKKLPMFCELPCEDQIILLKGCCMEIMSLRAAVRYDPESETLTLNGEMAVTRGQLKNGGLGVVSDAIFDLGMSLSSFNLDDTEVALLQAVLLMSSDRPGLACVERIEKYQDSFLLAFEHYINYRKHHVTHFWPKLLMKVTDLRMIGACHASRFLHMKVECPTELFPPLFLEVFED
# Chain of Glucocorticoid receptor (Homo sapiens) (P04150 whole entry, looked up): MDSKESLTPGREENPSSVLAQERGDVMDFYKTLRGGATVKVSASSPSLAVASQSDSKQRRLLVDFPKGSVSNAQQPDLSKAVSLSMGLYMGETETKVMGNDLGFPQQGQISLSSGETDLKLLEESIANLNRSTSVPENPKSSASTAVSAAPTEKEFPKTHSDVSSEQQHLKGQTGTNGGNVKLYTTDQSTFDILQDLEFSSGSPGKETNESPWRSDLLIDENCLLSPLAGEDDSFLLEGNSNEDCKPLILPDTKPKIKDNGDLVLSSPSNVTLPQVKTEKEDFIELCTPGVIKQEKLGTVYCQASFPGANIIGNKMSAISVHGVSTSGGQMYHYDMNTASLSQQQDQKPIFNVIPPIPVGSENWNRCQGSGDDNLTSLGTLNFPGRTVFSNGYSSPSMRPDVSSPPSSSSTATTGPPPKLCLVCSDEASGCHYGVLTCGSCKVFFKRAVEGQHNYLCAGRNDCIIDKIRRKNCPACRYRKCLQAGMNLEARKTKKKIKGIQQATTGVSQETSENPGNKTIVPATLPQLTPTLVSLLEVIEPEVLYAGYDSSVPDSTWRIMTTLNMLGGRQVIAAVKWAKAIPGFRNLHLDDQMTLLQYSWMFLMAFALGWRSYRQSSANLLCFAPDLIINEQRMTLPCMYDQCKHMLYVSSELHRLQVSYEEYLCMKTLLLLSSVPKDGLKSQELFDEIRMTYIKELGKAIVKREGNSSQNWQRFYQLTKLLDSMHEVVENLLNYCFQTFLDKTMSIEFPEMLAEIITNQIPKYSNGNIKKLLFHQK
# Chain of Estrogen receptor (Homo sapiens) (P03372 whole entry, looked up): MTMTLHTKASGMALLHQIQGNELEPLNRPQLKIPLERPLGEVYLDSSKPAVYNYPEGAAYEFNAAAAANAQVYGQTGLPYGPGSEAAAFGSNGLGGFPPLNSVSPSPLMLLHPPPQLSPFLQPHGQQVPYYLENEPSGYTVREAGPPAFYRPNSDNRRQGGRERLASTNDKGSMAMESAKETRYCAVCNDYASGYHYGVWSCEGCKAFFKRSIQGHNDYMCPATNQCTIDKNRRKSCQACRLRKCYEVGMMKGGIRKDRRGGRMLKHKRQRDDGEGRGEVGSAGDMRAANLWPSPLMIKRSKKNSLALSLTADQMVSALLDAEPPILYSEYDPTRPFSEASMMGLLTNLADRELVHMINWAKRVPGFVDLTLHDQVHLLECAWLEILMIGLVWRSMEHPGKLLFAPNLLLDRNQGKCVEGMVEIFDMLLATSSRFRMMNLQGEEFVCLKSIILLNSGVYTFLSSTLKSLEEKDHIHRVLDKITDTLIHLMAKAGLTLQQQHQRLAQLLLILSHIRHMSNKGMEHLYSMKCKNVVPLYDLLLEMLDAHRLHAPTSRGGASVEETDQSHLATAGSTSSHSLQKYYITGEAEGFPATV
# Chain of Cytochrome P450 2D6 (Homo sapiens) (P10635 whole entry, looked up): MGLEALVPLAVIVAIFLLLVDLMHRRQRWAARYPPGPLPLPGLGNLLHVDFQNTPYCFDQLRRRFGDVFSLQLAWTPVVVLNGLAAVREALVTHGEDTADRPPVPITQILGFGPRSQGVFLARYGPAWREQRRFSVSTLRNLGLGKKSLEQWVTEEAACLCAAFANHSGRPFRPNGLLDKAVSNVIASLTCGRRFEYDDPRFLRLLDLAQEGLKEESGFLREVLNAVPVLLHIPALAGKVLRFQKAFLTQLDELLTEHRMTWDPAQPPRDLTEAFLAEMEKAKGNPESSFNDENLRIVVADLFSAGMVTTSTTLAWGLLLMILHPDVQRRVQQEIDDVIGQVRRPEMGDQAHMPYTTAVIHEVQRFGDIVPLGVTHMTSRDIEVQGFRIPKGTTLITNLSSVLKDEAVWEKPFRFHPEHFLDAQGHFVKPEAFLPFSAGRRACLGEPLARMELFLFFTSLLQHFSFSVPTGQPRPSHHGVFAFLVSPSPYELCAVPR
# Chain of Tumor necrosis factor (Homo sapiens) (P01375 whole entry, looked up): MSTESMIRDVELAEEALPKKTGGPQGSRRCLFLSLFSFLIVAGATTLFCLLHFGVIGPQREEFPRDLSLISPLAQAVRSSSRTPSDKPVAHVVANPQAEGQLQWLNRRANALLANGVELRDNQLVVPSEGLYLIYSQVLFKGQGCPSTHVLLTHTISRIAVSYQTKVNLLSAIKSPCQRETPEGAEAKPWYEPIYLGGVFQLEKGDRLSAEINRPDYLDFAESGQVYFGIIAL
# Chain of Vitamin D3 receptor (Homo sapiens) (P11473 whole entry, looked up): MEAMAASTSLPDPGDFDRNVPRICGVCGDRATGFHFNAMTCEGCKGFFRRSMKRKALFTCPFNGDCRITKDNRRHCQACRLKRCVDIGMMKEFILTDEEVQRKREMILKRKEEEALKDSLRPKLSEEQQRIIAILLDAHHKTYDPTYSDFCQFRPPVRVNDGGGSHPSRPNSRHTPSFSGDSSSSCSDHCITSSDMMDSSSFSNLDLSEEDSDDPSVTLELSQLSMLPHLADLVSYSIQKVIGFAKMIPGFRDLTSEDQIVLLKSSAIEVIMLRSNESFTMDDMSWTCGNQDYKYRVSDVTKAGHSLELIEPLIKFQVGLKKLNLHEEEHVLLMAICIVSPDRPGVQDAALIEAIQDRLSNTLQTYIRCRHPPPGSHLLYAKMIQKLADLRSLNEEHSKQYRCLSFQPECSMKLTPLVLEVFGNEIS
# Chain of Retinoic acid receptor RXR-alpha (Homo sapiens) (P19793 whole entry, looked up): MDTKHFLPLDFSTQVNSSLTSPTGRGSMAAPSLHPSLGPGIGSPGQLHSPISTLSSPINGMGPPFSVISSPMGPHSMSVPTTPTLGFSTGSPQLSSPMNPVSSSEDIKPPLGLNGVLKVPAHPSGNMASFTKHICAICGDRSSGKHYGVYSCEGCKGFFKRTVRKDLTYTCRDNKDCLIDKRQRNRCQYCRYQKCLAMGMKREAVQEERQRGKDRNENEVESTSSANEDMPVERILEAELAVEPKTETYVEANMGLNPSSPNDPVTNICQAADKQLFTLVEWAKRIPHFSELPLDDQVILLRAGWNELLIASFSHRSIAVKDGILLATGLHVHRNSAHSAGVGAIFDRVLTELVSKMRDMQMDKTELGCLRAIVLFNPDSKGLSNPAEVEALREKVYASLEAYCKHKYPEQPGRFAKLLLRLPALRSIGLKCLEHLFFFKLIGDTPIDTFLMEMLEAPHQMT
smiles,measurement,setting,value
O=C(OCC(COC(=O)c1ccccc1)(COC(=O)c1ccccc1)COC(=O)c1ccccc1)c1ccccc1,outcome,[1],inactive
same,outcome,[2],inactive
c1ccc2c(c1)ccc1cc3c(ccc4ccccc43)cc12,Potency,[3],inactive
same,max response,[4],-11.8%
same,outcome,[5],inactive
same,outcome,[2],inactive
CCC(C)Nc1ccc(NC(C)CC)cc1 (centres undefined),Potency,[3],6.31 µM [inconclusive] (active)
same,activation,[6],1.29% (inactive) and -5.53% (inactive)
same,Potency,[7],35.5 µM (active)
same,Potency,[8],6.31 µM (active)
same,outcome,[9],inactive
same,max response,[10],-40%
same,Potency,[11],28.2 µM (active)
CC(=O)Nc1ccc(C(=O)CCl)cc1,activation,[6],-4.98% (inactive) and -25.5% (inactive)
same,Potency,[7],39.8 µM (active)
same,Potency,[8],25.1 µM (active)
same,Potency,[12],31.6 µM (active)
same,activation,[13],-3.62% (inactive)
COc1cc2c(c(OC)c1OC)-c1ccc(OC)c(=O)cc1[C@H](NC(C)=O)CC2,Potency,[14],inactive
same,outcome,[14],inactive
C=CC(=O)OCCOCCOC(=O)C=C,Potency,[3],35.5 µM [inconclusive] (active)
same,Potency,[7],44.7 µM (active)
same,Potency,[15],47.3 µM (active)
same,activation,[12],2.89% (inactive)
same,outcome,[1],inactive
same,outcome,[2],inactive
CNc1ccc(O)cc1,outcome,[9],inactive
same,Potency,[15],13.3 µM (active)
same,activation,[12],-13.4% (inactive)
same,activation,[13],-0.994% (inactive)
same,outcome,[2],inactive
ClC1=C(Cl)C(Cl)(Cl)C(Cl)=C1Cl,Potency,[3],inactive
same,outcome,[16],inactive
same,activation,[6],4.1% (inactive) and -7.79% (inactive)
same,Potency,[8],inactive
same,outcome,[9],inactive
same,max response,[4],-6.21% and -5.28%
same,outcome,[5],inactive
same,max response,[10],5.17% and -3.52%
same,max response,[11],-8.53% (inactive) and -12% (inactive)
same,activity change % (negative = inhibition),[17],-17.2% (inactive) and -1.82% (inactive)
same,activation,[13],-0.183% (inactive) and -0.468% (inactive)
same,outcome,[1],inactive
same,outcome,[2],inactive
CCCCCCCC[N+](CCCCCCCC)(CCCCCCCC)CCCCCCCC,Potency,[8],inactive
same,Potency,[15],8.41 µM (active)
same,outcome,[1],inactive
Cc1cc(Nc2ccc(O)cc2)ccc1N,Potency,[8],inactive
same,outcome,[9],inactive
same,max response,[4],-10.3%
same,outcome,[5],inactive
same,max response,[10],-15.7%
same,max response,[11],21.4% (inactive)
same,activity change % (negative = inhibition),[17],-8.81% (inactive)
same,outcome,[2],inactive
Cc1ccc(S(=O)(=O)Oc2ccc(N=Nc3ccc(-c4ccc(N=Nc5c(O)ccc6cc(S(=O)(=O)O)cc(S(=O)(=O)O)c56)c(C)c4)cc3C)cc2)cc1,Potency,[7],inactive
same,Potency,[8],inactive
same,outcome,[9],inactive
same,max response,[4],-16.1%
same,outcome,[5],inactive
same,max response,[10],-21.4%
same,max response,[11],14.7% (inactive)
same,activity change % (negative = inhibition),[17],6.13% (inactive)
same,activation,[12],1.02% (inactive)
same,activation,[13],-0.0057% (inactive)
same,outcome,[2],inactive
Cc1cc(O)c(C(C)(C)C)cc1Sc1cc(C(C)(C)C)c(O)cc1C,Potency,[3],12.6 µM [inconclusive] (active)
same,outcome,[16],inactive
same,activation,[6],26% (inactive)
same,outcome,[9],inactive
same,outcome,[1],inactive
O=Cc1ccc(Cl)c(Cl)c1,activation,[6],-2.24% (inactive)
same,Potency,[7],inactive
same,max response,[18],20.6%
same,outcome,[19],inactive
same,Potency,[8],inactive
same,outcome,[9],inactive
same,max response,[4],2.17%
same,outcome,[5],inactive
same,activity change % (negative = inhibition),[17],11% (inactive)
same,activation,[12],-1.08% (inactive)
same,activation,[13],-0.954% (inactive)
same,outcome,[1],inactive
same,outcome,[2],inactive
O=C1OC2(c3cc(Br)c(O)c(Br)c3Oc3c2cc(Br)c(O)c3Br)c2c(Cl)c(Cl)c(Cl)c(Cl)c21,Potency,[3],inactive
same,outcome,[16],inactive
same,activation,[6],0.908% (inactive)
same,Potency,[8],inactive
same,max response,[10],20.8%
same,max response,[11],7.11% (inactive)
same,activity change % (negative = inhibition),[17],2.12% (inactive)
same,Potency,[15],66.8 µM (active)
O=C=Nc1ccc(Cc2ccc(N=C=O)cc2)cc1,activation,[6],5.29% (inactive) and -5.07% (inactive)
same,Potency,[7],inactive
same,max response,[18],-20% and 23.7%
same,outcome,[19],inactive
same,Potency,[8],inactive
same,outcome,[9],inactive
same,max response,[4],-1.3% and -4.07%
same,outcome,[5],inactive
same,max response,[10],-3.54% and -5.83%
same,max response,[11],9.21% (inactive) and 0.991% (inactive)
same,activity change % (negative = inhibition),[17],-3.37% (inactive) and 10% (inactive)
same,Potency,[15],inactive
same,activation,[12],6.25% (inactive) and 1.32% (inactive)
same,activation,[13],0.0924% (inactive)
same,outcome,[1],inactive
same,outcome,[2],inactive
Nc1ccc2cc3ccccc3cc2c1,Potency,[15],2.37 µM (active)
c1cc(OCC2CO2)cc(OCC2CO2)c1 (centres undefined),outcome,[16],inactive
same,activation,[6],4.18% (inactive) and -8.77% (inactive)
same,outcome,[9],inactive
same,outcome,[1],inactive
same,outcome,[2],inactive
